Test results from PubChem BioAssay (Tox21).
Inconclusive results are not listed. Activity calls are given as the source filed them. Unless noted, calls come from the whole dose curve.

What was measured:
[1] = qHTS assay to identify small molecule agonists of the sonic hedgehog signaling (Shh) pathway (AID 1259368);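 note: NIH/3T3-derived 3T3Gli1-Luc cells carrying a stable Gli1-driven firefly luciferase reporter; series mostly up to about 92 µM; nearly all actives have a fitted effect of over 15% in size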
Summary of the method: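 Hedgehog pathway agonism scored by increased firefly luciferase luminescence in 3T3Gli1-Luc cells treated 24 hr at 37 C; detection used a 30 min room-temperature reagent incubation.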

[2] = qHTS assay to identify small molecule antagonists of the sonic hedgehog signaling (Shh) pathway (AID 1259369); note: nearly all actives have a fitted effect of over 45% in size; note: potency is the fitted concentration of half-maximal effect
Summary of the method: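 NIH/3T3 stable Gli1-Luc clone, 2,000 cells/well, 4hr settle; cpd + conditioned medium 24hr; Luc reagent 30min RT; luminescence.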

[3] = molecular target: Estrogen receptor beta (Homo sapiens) (UniProt Q92731); experiment: qHTS assay to identify small molecule agonists of the estrogen receptor beta (ER-beta) signaling pathway (AID 1259377; active = well fitted activation curve with a large enough effect in the signal ratio in the repeat runs, not every such curve was filed as active; the % refers to the signal ratio)
Sequence of Estrogen receptor beta (Homo sapiens) (Q92731 whole entry, looked up): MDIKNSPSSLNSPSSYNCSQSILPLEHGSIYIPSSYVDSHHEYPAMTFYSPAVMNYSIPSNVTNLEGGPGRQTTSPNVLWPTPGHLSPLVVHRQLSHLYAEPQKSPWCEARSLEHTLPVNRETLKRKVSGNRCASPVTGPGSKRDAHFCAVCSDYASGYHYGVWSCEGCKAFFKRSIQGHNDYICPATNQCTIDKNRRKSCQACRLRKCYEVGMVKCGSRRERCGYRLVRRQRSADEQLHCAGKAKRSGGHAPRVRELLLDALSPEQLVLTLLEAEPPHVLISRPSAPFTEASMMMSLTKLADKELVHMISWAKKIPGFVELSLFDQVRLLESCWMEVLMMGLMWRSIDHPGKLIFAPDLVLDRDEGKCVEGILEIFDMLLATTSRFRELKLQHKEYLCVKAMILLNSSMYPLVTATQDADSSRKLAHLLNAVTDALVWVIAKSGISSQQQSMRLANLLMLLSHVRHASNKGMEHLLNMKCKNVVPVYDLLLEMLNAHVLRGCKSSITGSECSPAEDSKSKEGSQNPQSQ
Summary of the method: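 qHTS in ER-beta-UAS-bla HEK293T cells: 6 hr settling, then 16 hr compound at 37C, then LiveBLAzer substrate 2 h at RT before fluorescence reading.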

[4] = molecular target: Estrogen receptor beta (Homo sapiens) (UniProt Q92731); experiment: qHTS assay to identify small molecule antagonists of the estrogen receptor beta (ER-beta) signaling pathway (AID 1259378; active = well fitted inhibition curve with a large enough effect in the signal ratio in the repeat runs, not every such curve was filed as active; the % refers to the signal ratio)
Summary of the method: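 ER-beta-UAS-bla HEK293T cells in 2% charcoal-stripped FBS medium treated with compound plus 1nM final 17-beta-estradiol for 16 hr at 37C. Beta-lactamase reporter read by FRET substrate fluorescence after 2 hours at room temperature.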

[5] = qHTS assay to identify small molecule agonists of the androgen receptor (AR) signaling pathway in the presence of an antagonist - cell viability counter screen (AID 1259379; active = well fitted curve in the direction sought with a large enough effect in the repeat runs; an effect the other way counts as inactive or inconclusive;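 note: MDA-kb2 human breast cancer cells carrying an MMTV luciferase reporter; series mostly up to about 92 µM; nearly all actives have a fitted effect of over 25% in size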)
Summary of the method: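 MDA-kb2 viability measured by CellTiter-Fluor fluorescence in the same wells as the luciferase signal; nilutamide 3.0uM final; 15-point compound titration; 16 hr at 37C.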

[6] = qHTS assay to identify small molecule agonists of the estrogen receptor beta (ER-beta) signaling pathway - cell viability counter screen (AID 1259380; active = well fitted curve in the direction sought with a large enough effect in the repeat runs; an effect the other way counts as inactive or inconclusive; note: nearly all actives have a fitted effect of over 30% in size)
Summary of the method: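 Measured: luminescence from CellTiter-Glo after 30 min at room temperature, added to wells already read for the LiveBLAzer FRET reporter (2 hr substrate); ER-beta-UAS-bla HEK293T cells had 16 hr compound treatment at 37C, 5% CO2.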

[7] = qHTS assay to identify small molecule antagonists of the estrogen receptor beta (ER-beta) signaling pathway - cell viability counter screen (AID 1259382; active = well fitted curve in the direction sought with a large enough effect in the repeat runs; an effect the other way counts as inactive or inconclusive; note: series mostly up to about 92 µM; nearly all actives have a fitted effect of over 55% in size)
Summary of the method: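 Readout: luminescence, CellTiter-Glo, same wells as bla assay. System: ER-beta-UAS-bla GripTite HEK293T, 2% charcoal-stripped FBS. Exposure: compounds plus 1nM 17-beta-estradiol, 16 hr, 37C.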

[8] = molecular target: Estrogen receptor (Homo sapiens) (UniProt P03372); experiment: qHTS assay to identify small molecule agonists of the estrogen receptor alpha (ER-alpha) signaling pathway in the presence of an antagonist (AID 1259383); note: top concentration of the series differs between compounds; nearly all actives have a fitted effect of over 15% in size
Sequence of Estrogen receptor (Homo sapiens) (P03372 whole entry, looked up): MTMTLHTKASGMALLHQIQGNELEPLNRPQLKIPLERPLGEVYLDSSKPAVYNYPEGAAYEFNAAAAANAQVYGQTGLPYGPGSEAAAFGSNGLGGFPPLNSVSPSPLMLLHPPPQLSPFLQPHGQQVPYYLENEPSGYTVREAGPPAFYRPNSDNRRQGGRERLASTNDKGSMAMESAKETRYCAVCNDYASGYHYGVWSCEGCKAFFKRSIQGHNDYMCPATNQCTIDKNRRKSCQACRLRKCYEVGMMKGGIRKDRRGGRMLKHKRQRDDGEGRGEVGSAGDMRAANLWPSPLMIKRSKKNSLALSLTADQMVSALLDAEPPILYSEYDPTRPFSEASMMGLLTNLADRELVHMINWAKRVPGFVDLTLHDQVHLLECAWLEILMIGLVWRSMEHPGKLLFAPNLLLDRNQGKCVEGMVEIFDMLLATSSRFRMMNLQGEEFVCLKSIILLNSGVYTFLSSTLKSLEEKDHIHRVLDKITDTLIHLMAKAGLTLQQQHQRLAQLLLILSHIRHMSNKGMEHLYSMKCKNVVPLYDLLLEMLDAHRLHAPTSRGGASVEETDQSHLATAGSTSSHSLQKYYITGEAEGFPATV
Summary of the method: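 Quantitative HTS confirmation: compounds titrated at 15 concentrations onto estrogen-deprived VM7Luc4E2 cells carrying a four-ERE luciferase construct, with ICI-182,780 present at 10.0nM final. Signal is luminescence after 22hr exposure.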

[9] = qHTS assay to identify small molecule agonists or antagonists of the thyroid stimulating hormone receptor (TSHR) signaling pathway - wild type cell line counter screen (AID 1259384)
Summary of the method: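 Wild-type Hek293 cells, 800/well, 18 h at 37C, then compound with Ro20-1724 for 30 min RT. cAMP by HTRF (cAMP-d2/anti-cAMP cryptate), 1 h RT, fluorescence read. 15 concentrations, triplicates.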

[10] = molecular target: Thyrotropin receptor (Homo sapiens) (UniProt P16473); experiment: qHTS assay to identify small molecule antagonists of the thyroid stimulating hormone receptor (TSHR) signaling pathway (AID 1259385); note: nearly all actives have a fitted effect of over 20% in size
Sequence of Thyrotropin receptor (Homo sapiens) (P16473 whole entry, looked up): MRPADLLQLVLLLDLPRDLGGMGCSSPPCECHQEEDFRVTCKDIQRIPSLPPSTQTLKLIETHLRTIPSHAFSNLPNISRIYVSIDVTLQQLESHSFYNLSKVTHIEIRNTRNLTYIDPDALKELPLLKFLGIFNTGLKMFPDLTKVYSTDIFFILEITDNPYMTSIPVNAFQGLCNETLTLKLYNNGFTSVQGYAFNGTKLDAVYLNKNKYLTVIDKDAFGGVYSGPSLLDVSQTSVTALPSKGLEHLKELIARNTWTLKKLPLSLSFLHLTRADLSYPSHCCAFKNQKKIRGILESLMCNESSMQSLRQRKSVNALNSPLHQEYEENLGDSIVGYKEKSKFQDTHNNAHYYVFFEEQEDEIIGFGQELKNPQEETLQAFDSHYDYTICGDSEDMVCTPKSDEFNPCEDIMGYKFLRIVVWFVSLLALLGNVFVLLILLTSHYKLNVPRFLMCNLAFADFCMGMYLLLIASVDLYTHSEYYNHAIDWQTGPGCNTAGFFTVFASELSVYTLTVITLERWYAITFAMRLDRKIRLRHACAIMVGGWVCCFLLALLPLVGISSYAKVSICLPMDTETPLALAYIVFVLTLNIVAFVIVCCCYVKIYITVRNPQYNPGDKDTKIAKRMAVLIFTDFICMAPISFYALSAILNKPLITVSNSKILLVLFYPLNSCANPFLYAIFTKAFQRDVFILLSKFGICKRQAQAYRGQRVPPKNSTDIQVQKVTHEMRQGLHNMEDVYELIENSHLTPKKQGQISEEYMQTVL
Summary of the method: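 TSHR-HEK293 cells (800/well) plated 18 h, then compounds with Ro20-1724 and TSH at 1.5 ng/mL final, 30 min at room temperature. cAMP quantified by HTRF (cAMP-d2/anti-cAMP-cryptate, 1 h); 15 concentrations in triplicate.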

[11] = qHTS assay to identify small molecule agonists of the estrogen receptor alpha (ER-alpha) signaling pathway in the presence of an antagonist - cell viability counter screen (AID 1259386; active = well fitted curve in the direction sought with a large enough effect in the repeat runs; an effect the other way counts as inactive or inconclusive;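 note: series mostly up to about 92 µM; cells exposed to compounds for 22 h at 37 °C before the viability read; nearly all actives have a fitted effect of over 30% in size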)
Summary of the method: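 The test measures whether compounds kill ER-alpha reporter cells (VM7Luc4E2) under antagonist co-treatment (ICI-182,780, 10.0nM). Fluorescence from CellTiter-Fluor is read after a 22hr exposure.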

[12] = molecular target: Progesterone receptor (Homo sapiens) (UniProt P06401); experiment: qHTS assay to identify small molecule agonists of the progesterone receptor (PR) signaling pathway (AID 1346784); note: nearly all actives have a fitted effect of over 30% in size
Sequence of Progesterone receptor (Homo sapiens) (P06401 whole entry, looked up): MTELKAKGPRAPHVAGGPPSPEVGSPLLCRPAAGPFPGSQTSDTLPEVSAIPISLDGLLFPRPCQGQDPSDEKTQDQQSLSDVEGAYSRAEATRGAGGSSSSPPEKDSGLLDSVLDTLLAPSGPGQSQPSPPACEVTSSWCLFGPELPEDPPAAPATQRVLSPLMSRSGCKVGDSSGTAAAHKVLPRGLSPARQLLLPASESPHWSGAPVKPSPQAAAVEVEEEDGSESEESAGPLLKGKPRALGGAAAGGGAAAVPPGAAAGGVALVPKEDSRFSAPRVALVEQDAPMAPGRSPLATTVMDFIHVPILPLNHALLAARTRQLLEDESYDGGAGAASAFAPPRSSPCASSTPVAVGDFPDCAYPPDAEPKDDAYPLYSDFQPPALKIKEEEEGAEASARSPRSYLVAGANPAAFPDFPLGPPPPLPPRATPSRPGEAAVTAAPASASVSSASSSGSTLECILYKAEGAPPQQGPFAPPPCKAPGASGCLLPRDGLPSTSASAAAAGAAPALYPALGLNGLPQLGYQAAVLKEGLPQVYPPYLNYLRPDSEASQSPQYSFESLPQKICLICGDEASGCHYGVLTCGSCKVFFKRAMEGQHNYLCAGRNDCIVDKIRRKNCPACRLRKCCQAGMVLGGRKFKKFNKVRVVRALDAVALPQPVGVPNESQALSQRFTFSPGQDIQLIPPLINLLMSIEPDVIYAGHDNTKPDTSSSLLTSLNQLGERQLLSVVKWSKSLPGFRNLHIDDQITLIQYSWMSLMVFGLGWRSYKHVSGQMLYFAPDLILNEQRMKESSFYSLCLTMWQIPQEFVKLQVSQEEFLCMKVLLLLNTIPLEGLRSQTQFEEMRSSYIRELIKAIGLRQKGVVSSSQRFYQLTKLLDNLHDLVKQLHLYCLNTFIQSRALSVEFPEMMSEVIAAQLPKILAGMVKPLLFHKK
Summary of the method: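 Fluorescence from LiveBLAzer B/G FRET substrate cleavage (2 hr, RT) reported PR activation in PR-UAS-bla HEK 293T cells treated 16 hr at 37C/5% CO2 with compounds; medium contained 2% charcoal-stripped FBS.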

[13] = molecular target: Progesterone receptor (Homo sapiens) (UniProt P06401); experiment: qHTS assay to identify small molecule antagonists of the progesterone receptor (PR) signaling pathway (AID 1346795; active = well fitted inhibition curve with a large enough effect in the signal ratio in the repeat runs, not every such curve was filed as active; the % refers to the signal ratio)
Summary of the method: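 Fluorescence intensity measured 2 hr after adding beta-lactamase FRET substrate to PR-UAS-bla HEK293T cells that had been co-treated 16 hr with compound and 1 nM R5020 (final concentration) in 2% charcoal-stripped FBS.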

[14] = qHTS assay to identify small molecule antagonists of the progesterone receptor (PR) signaling pathway - cell viability counter screen (AID 1346798; active = well fitted curve in the direction sought with a large enough effect in the repeat runs; an effect the other way counts as inactive or inconclusive; note: series mostly up to about 92 µM; nearly all actives have a fitted effect of over 50% in size)
Summary of the method: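 CellTiter-Glo luminescence; PR-UAS-bla HEK293T, 3,000 cells/well; compound + R5020, 16 hr, 37C/5% CO2; 30 min RT before read.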

[15] = qHTS assay to identify small molecule antagonists of the TGF-beta/Smad signaling pathway - cell viability counter screen (AID 1346824; active = well fitted curve in the direction sought with a large enough effect in the repeat runs; an effect the other way counts as inactive or inconclusive; note: nearly all actives have a fitted effect of over 50% in size)
Summary of the method: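 SBE-bla HEK 293T cells, incubated overnight, then compound plus 0.25 ng/mL TGF-beta1 (stock added) for 5 hr at 37 C. Viability was read in the same wells by CellTiter-Glo luminescence after 30 min at room temperature.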

[16] = qHTS assay to identify small molecule agonists of the TGF-beta/Smad signaling pathway - cell viability counter screen (AID 1346829; active = well fitted curve in the direction sought with a large enough effect in the repeat runs; an effect the other way counts as inactive or inconclusive; note: top concentration of the series differs between compounds; nearly all actives have a fitted effect of over 45% in size)
Summary of the method: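 After overnight seating at 37 C and 5% CO2, reporter cells got compounds for 5 hr and FRET substrate for 2 hr; cell viability then came from CellTiter-Glo luminescence.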

[17] = qHTS assay to identify small molecule agonists of the TGF-beta/Smad signaling pathway (AID 1346859; active = well fitted activation curve with a large enough effect in the signal ratio in the repeat runs, not every such curve was filed as active; the % refers to the signal ratio; note: series mostly up to about 77 µM)
Summary of the method: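 After overnight seeding, SBE-bla HEK 293T cells are dosed with compounds in DMSO and kept 5 hr at 37 C, 5% CO2. LiveBLAzer-type FRET substrate is then applied for 2 hr at room temperature.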

[18] = molecular target: Thyrotropin-releasing hormone receptor (Homo sapiens) (UniProt P34981); experiment: qHTS assay to identify small molecule antagonists of the thyrotropin-releasing hormone receptor (TRHR) signaling pathway (AID 1346877; active = well fitted inhibition curve with a large enough effect in the repeat runs, not every such curve was filed as active; note: series mostly up to about 51 µM)
Sequence of Thyrotropin-releasing hormone receptor (Homo sapiens) (P34981 whole entry, looked up): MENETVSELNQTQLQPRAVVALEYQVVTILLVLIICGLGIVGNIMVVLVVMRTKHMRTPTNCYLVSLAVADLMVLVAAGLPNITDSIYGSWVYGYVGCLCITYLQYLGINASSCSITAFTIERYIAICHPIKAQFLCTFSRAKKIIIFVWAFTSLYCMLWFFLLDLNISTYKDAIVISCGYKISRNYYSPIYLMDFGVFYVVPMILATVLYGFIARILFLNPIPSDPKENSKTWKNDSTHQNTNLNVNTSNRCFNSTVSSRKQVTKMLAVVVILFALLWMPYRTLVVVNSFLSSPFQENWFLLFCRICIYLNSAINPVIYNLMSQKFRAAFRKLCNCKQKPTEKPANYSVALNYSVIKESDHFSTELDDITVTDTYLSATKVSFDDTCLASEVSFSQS
Summary of the method: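 Overnight-plated (18 h, 37 °C) HEK293 cells expressing TRHR were dye-loaded 2 h, treated with compound, then stimulated with TRH at 1 nM final. Fluorescence intensity was captured every second for 3 min.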

[19] = qHTS assay to identify small molecule agonists of the progesterone receptor (PR) signaling pathway - cell viability counter screen (AID 1346799); note: nearly all actives have a fitted effect of over 45% in size
Summary of the method: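 In parallel with the beta-lactamase readout, cytotoxicity toward PR-UAS-bla HEK293T cells was measured by CellTiter-Glo luminescence following 16 hr compound incubation in 2% charcoal-stripped FBS medium.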

[20] = molecular target: Androgen receptor (Homo sapiens) (UniProt P10275); experiment: qHTS assay to identify small molecule agonists of the androgen receptor (AR) signaling pathway in the presence of an antagonist (AID 1259381); note: nearly all actives have a fitted effect of over 15% in size
Sequence of Androgen receptor (Homo sapiens) (P10275 whole entry, looked up): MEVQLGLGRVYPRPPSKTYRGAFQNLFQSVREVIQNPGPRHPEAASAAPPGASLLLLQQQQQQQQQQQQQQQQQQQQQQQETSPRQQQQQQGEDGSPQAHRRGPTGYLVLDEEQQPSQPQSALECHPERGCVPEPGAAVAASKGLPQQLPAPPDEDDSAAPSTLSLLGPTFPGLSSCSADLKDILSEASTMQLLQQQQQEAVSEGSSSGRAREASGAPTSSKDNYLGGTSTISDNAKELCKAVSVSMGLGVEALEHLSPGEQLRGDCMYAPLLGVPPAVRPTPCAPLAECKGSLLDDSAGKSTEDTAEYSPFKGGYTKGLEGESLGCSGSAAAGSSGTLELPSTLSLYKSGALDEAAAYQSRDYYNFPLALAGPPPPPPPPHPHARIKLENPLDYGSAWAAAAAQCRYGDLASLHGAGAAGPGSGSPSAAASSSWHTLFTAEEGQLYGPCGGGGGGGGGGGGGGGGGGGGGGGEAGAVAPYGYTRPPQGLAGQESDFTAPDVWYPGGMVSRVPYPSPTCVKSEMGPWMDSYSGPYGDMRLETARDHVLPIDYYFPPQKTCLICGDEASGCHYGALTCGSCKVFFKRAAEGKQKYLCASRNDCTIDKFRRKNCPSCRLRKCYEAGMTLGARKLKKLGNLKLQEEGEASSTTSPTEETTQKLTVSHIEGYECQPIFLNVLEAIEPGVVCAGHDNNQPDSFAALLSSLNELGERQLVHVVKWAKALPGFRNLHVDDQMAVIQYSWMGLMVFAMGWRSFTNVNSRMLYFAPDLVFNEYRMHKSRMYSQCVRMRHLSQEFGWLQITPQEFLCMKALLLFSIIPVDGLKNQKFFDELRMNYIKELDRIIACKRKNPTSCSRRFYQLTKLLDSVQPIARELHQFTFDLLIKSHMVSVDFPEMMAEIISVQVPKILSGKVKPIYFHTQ
Summary of the method: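 Luminescent ONE-Glo read, 30min at room temperature, follows 16hr compound exposure (15 concentrations) of MDA-kb2 cells at 37C, 0% CO2, with nilutamide added at 3.0uM final.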

Measured: Potency

C=CCOCC(O)CS(=O)(=O)O (stereo not given)
not listed: [19] | [20]
inactive: all other assays above

CCCOc1ccccc1-c1nc2n[nH]nc2c(=O)[nH]1
not listed: [10] | [16] | [17] | [19] | [20]
inactive: all other assays above

CCCCCCC(CCCCCCCCCCC(=O)OCC(COC(C)=O)OC(C)=O)OC(C)=O (stereo not given)
active: [2] 1060 nM
not listed: [11] | [13] | [20]
inactive: all other assays above

C[N+](C)(C)CC[N+]1(C)Cc2c(Cl)c(Cl)c(Cl)c(Cl)c2C1
not listed: [13] | [20]
inactive: all other assays above

CC1CCN(CCCC(=O)c2ccc(F)cc2)CC1
not listed: [11] | [19] | [20]
inactive: all other assays above

COc1cccc(Br)c1
not listed: [7] | [11]
inactive: all other assays above

CC(C)(O)Cc1ccccc1
not listed: [11] | [13] | [20]
inactive: all other assays above
